# Compound activity: PubChem, National Center for Advancing Translational Sciences (NCATS)
# Compounds with a hit are over-represented: about 12% of the library has one in this group of screens.
# ALDH1A1 inh: inhibitors of human aldehyde dehydrogenase 1A1 | P00352 | Purified ALDH1A1, NADH fluorescence, propionaldehyde substrate | Potency, µM (titrated, usually from 75.3 µM), for the others: at the highest dose activity, negative = inhibition, most hits filed as inhibitors | hit rate 7.3% among 220,000 | AID 1030; active = well fitted inhibition curve with a large enough effect, not every such curve was filed as active; inconclusive = small, poorly fitted or top-dose-only effect, or another doubt; inactive = no such curve, though single readings can be large or run the other way;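 also: plate controls were no enzyme wells and a reference inhibitor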
# RORg inh: ROR gamma (mouse) transcription inhibition; P51450; Drosophila S2 Gal4-RORgamma UAS-luciferase reporter, 20 h; Potency, µM (titrated, usually from 53.6 µM), without a hit: at the highest dose activity change, negative = inhibition, most hits filed as inhibitors; hit rate 5.4% among 310,000; AID 2551; also: nearly all actives have a fitted effect of over 60% in size
#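 Luciferase reporter read in Schneider cells carrying Gal4-RORγ (mouse) and UAS-Photinus luciferase; cells given compound 1 h before 700 uM copper sulfate induction, then incubated 20 h at ambient temperature.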
# Sfp inh: Sfp phosphopantetheinyl transferase inhibition. Q9F4F7. hit rate 3.5% among 310,000. AID 1490. Biochemical Sfp PPTase activity, qHTS. Potency, µM, without a hit: largest response in the series, negative = inhibition, hits mostly inhibitors;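 also: the enzyme is Sfp with the accession as filed and its product quenches rhodamine fluorescence; 0% = enzyme reaction without inhibitor and -100% = no enzyme wells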
#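 Step 1, compound plus 15 nM Sfp-PPTase, 15 min, room temperature. Step 2, add rhodamine-CoA (5 uM) and BHQ-2-YbbR (12.5 uM). Step 3, read 525/598 nm fluorescence at 0 and 30 min.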
# PLK1 PBD block: PLK1 (human) polo-box domain binding inhibition. P53350. Plk1 PBD binding of FITC phosphopeptide, fluorescence polarization. Potency, µM, without a hit: max response, negative = inhibition, actives largely listed as inhibitors. hit rate 2.8% among 360,000. AID 720504; also: series mostly up to about 57 µM; nearly all actives have a fitted effect of over 65% in size
# Target sequence (P53350 whole entry, looked up, the tested form may be a part): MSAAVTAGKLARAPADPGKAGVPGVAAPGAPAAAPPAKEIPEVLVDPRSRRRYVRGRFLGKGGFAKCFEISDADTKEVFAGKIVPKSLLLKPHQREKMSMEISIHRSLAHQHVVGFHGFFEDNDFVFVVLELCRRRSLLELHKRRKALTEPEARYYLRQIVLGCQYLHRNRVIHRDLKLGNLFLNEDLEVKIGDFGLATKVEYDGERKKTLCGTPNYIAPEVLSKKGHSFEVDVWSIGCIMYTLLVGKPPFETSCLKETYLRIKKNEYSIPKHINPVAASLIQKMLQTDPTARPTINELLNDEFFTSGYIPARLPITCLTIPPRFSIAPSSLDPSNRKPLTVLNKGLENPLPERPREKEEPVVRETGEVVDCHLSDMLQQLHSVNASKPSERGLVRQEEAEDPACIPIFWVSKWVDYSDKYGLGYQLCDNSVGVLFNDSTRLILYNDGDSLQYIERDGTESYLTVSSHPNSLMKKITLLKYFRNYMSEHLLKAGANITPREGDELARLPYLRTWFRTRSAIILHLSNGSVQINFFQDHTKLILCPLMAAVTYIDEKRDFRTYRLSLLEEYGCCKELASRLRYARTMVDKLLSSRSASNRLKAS
# VP16 counter: counter-screen for ROR gamma inhibitors: Gal4-VP16 reporter | Drosophila S2 Gal4-VP16 UAS-luciferase, luminescence, 20 h | Potency, µM (top dose mostly 53.6 µM), for the others: at the top dose activity, negative = inhibition, actives largely listed as inhibitors | hit rate 3.5% among 310,000 | AID 2546;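 also: Gal4-VP16 expression switched on by copper sulfate through the metallothionein promoter; nearly all actives have a fitted effect of over 50% in size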
# The depositor's hits bear a star; ? = inconclusive; / = no result given; [ ] = remark or other dose. Unless noted, calls follow the shape of the dose curve; as a rule, active = well fitted curve in the direction sought with a large enough effect; inconclusive = small, poorly fitted or top-dose-only effect, or another doubt; inactive = no such curve, though single readings can be large; an effect the other way counts as inactive or inconclusive. Unless noted, % is scaled to controls: 0 for no effect and ±100 for the full control effect; potency is read from the fitted curve at half-maximal effect.
SMILES,ALDH1A1 inh,RORg inh,Sfp inh,PLK1 PBD block,VP16 counter
CC(C)(C)Cc1nnc(NS(=O)(=O)c2ccccc2)s1,?,27%,-3%,27µM*,-1%
CC1CCN(C(=O)CSc2nc3ccccc3[nH]2)CC1,?,?,23%,-3%,-16%
O=C1C2ON(c3ccccc3)C(c3ccncc3)C2C(=O)N1c1ccc(Br)cc1 (centres undefined),?,-15%,15%,-5%,4%
O=C(c1ccco1)N1CCN(C(=O)c2sccc2-c2ccccc2)CC1,13µM*,?,-6%,-8%,-3%
CCCCNC(=O)c1cn(CC)c2ccc(S(=O)(=O)N3CCCCCC3)cc2c1=O,/,0%,-4%,-5%,-8%
CC1(C(=O)NNC(=S)NCc2ccco2)CC1(Cl)Cl (centres undefined),-4%,8.9µM*,23%,-2%,-2%
Cn1c(CSCCOc2ccccc2)n[nH]c1=S,-8%,1µM*,-7%,2%,?
CC(C)OC(=O)N(C)C[C@@H]1OCc2ccccc2-c2c(n(C)c3ccccc23)C(=O)N([C@@H](C)CO)C[C@H]1C,/,/,/,2%,/
CNc1nc(-c2ccccc2)c2sccc2n1,/,/,/,-2%,/
CC1(C)CC(=O)C(N=Nc2cccc(F)c2C#N)=C(O)C1,/,12%,-8%,-2%,5%
COc1ccc(-c2cc(C(=O)NN)n(-c3ccccc3)n2)cc1,8.9µM*,-4%,-10%,-2%,-2%
CSc1ncccc1C(=O)OCC(=O)N1CCc2ccccc21,/,/,/,4%,/
CC(C)(N)C(=O)N[C@@H](Cc1cnc[nH]1)C(=O)N[C@H](Cc1ccc2ccccc2c1)C(=O)N[C@H](Cc1ccccc1)C(=O)N[C@@H](CCCCN)C(N)=O,/,1%,1%,/,-9%
CCN(Cc1ccc(OC)c(F)c1)C(C)C(=O)Nc1ccc(S(=O)(=O)N2CCCC2)cc1 (centres undefined),/,/,/,-2%,/
COC(=O)COc1ccc(S(=O)(=O)N2CCN(c3ccccc3)CC2)cc1,-1%,-5%,-1%,-2%,-2%
c1cncc(CNc2ccnc(-c3cccnc3)n2)c1,-112%,21%,-1%,/,2%
Cc1ccc(/C=N\NC(=O)c2cncc(Br)c2)o1,-11%,5µM*,-30%,-16%,?
COc1ccc(OC)c(NC(=O)CCNS(=O)(=O)c2ccc3[nH]c(=O)oc3c2)c1,/,-4%,-3%,-1%,-5%
OC[C@@H]1CN(Cc2ccco2)C[C@H](n2cnc3c(NCc4ccc(F)cc4)ncnc32)O1,/,/,/,-3%,/
Cc1ccc(NC2SC(=O)N(Cc3cccc(C(=O)O)c3)C2=O)cc1 (centres undefined),25µM*,-9%,-18%,21µM*,-26%
O=C(NCCc1cccs1)c1ccc(Cl)cc1,/,8.9µM*,15%,-11%,?
CC(C)(C)OC(=O)NCCCCCNC(=O)c1ncn2c1c(=O)[nH]c1ccccc12,/,/,/,-4%,/
Cc1ccc(NC(=O)CCS(=O)(=O)c2cccc3nonc23)cc1,?,-38%,12%,-3%,2%
CN(C)CCn1c(CO)nc2c1c(=O)n(C)c(=O)n2C,-1%[13.5 µM],/,/,/,/
COc1ccc(C2CC(c3ccc(Cl)cc3)Nc3nc(NC(=O)c4ccco4)nn32)cc1 (centres undefined),8%,0.71µM*,-13%,-4%,0.16µM*
SMILES,ALDH1A1 inh,RORg inh,Sfp inh,PLK1 PBD block,VP16 counter
Cc1cccc(CSc2cn(CC(=O)N3CCOCC3)c3ccccc23)c1,?,-1%,-7%,-13%,-3%
O=C(NC(=S)Nc1ccc(S(=O)(=O)Nc2ncccn2)cc1)c1ccc(Br)cc1,?,-7%,?,11µM*,1%
CC(=NCC(=O)O)c1ccccc1,5%[13.5 µM],/,/,/,/
CN(C)c1ccc(C(=S)N2CCN(C(=S)Nc3cccc4ccccc34)CC2)cc1,16µM*,-11%,6%,-6%,6%
COC(=O)C1=C(C)NC(=S)NC1/C=C/c1ccccc1 (centres undefined),1.1µM*,6.3µM*,-1%,4%,16µM*
COc1ccc(/C=C2/SC(=S)N(CCC(=O)N3CCN(C)CC3)C2=O)cc1,/,10µM*,-3%,-10%,19%
O=C(Nc1nccs1)c1cc(-c2ccccc2)nn1-c1ccccc1,4%,?,-1%,-11%,?
CC1CCN(c2nc3ccc(C(=O)N4CCN(Cc5ccc6c(c5)OCO6)CC4)cc3s2)CC1,?,?,3%,2%,7.1µM*
COc1ccc(-n2c(=S)[nH]c3cc(C(=O)NCc4cccnc4)ccc3c2=O)c(OC)c1,/,-21%,20%,-7%,-15%
COc1ccc(C2C(C(=O)c3ccco3)=C(O)C(=O)N2Cc2cccnc2)cc1OC (centres undefined),?,3%,-9%,1%,16%
COc1cccc(CN(C)C(=S)Nc2cccc(C)c2)c1,-1%,11µM*,19%,-3%,?
O=C(c1cccc(F)c1)N1CCC2(CC1)CN(c1ncccn1)C2,?,7%,-8%,/,-3%
CCN(CC)CCn1c(-c2ccccc2)nc2c(NCc3ccccc3)nc(C)nc21,?,-34%,11%,/,-4%
CN(Cc1ccco1)c1ncnc2ccc(-c3ccc4c(c3)OCO4)cc12,?,-8%,45µM*,/,-2%
CC[C@@H](C)[C@H](CN[C@H](CNC)C(C)C)NC[C@@H](C)c1ccc(CC(C)C)cc1,/,10µM*,19%,-11%,?
CCN1C(=O)C(O)(C2COC(C)(C)CC2=O)c2ccccc21 (centres undefined),?,-6%,11%,3%,-6%
NC(=O)[C@@H]1CCCN1,8%,5%,-9%,/,9%
CCCCCCCCN1C(=O)[C@H](CC(=O)N2CCN(C(=O)OCC)CC2)C[C@@]2(C(=O)OC)CCCCC=C12,/,/,/,-2%,/
Cc1cccc(N2CCN(C(=O)COc3cccc4c3OC(C)(C)C4)CC2)c1C,-6%,?,?,?,3.2µM*
C/C(=N\N1CCCCC1)c1ccccc1O,/,-8%,9%,5%,-9%
O=S(=O)(c1ccc(Cl)nc1)N1CCN(Cc2ccc3c(c2)OCO3)CC1,14µM*,21%,-2%,-2%,6%
C=CCNC(=S)NNC(=O)c1cccc(Br)c1,0%,?,9%,1%,?
CSc1ccc(CN2CCC(n3nccc3NC(=O)c3ccccc3C)CC2)cc1,/,19%,13%,30µM*,17%
CC1(C)Cc2cccc(OCC(=O)NCCOc3ccccc3)c2O1,-1%,?,5%,21µM*,5%[10 µM]
Cc1ccc2cc(CN(C(=O)c3ccco3)c3ccccc3C)c(=O)[nH]c2c1,4.5µM*,13%[10 µM],50µM*,-23%,0%
Cc1cccc(CC2S/C(=N/N=C/c3ccco3)NC2=O)c1 (centres undefined),-3%,0.89µM*,1%,-4%,5.6µM*
O=C(CCn1cnc(-c2ccccc2)c1-c1ccccc1)N/N=C/c1ccc(O)cc1,?,45%,-12%,?,-7%
